Consider five molecules from PubChem BioAssay.

The source made the active and inactive calls.

Assay [1] relates to Human papillomavirus type 1a protein E7 (residues 44-93). Briefly: HPV1a E7 fragment binders on microarrays, primary screen, biochemical, small-molecule microarray, residues 44-93, 635 nm fluorescence (AID 1108).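 Also: E7 fragment applied at 1 µg/mL in TBST for 1 h at 4 C; score combines spot fluorescence with its signal to noise ratio.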 Particulars: small-molecule microarray binding, fluorescence 635 nm; higher = more signal.
The nature of assay [2]: modulators of HCV replicon luciferase signal, primary screen, HCV replication inhibitor project, Huh7 cells, luciferase reporter (AID 1109).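 Also: huh7 hepatoma cells harbouring a luciferase neomycin HCV replicon reporter; luciferase luminescence as measure of HCV replicon replication; test concentration not given here.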 To be noted: 48 h, higher = more signal.
Assay [3] addresses Left-right determination factor 2 (Homo sapiens) (UniProt O00292). Briefly: LEFTY2 binders on small-molecule microarrays, primary screen, biochemical, small-molecule microarray, 635 nm fluorescence scan (AID 1110). Particulars: LEFTY2 binding, higher = more signal.
The target of assay [4] is Calmodulin-1 (Homo sapiens) (UniProt P0DP23). Briefly: CALM1 binders on microarrays, EGTA buffer, profiling panel, biochemical, small-molecule microarray, Cy5-labelled CALM1 (AID 1111).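 Also: labelled calmodulin applied in Tris saline Tween buffer holding calcium plus EGTA and DTT.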 To be noted: Cy5-CALM1 binding fluorescence, higher = more signal.
The target is the same in assay [5]. Briefly: calcium-bound CALM1 binders on microarrays, profiling panel, artefact control for SMM control-protein annotation, biochemical, small-molecule microarray, Cy5-labelled CALM1, plus calcium (AID 1112).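 Also: score merges spot fluorescence with signal to noise from triplicate slides.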 To be noted: Cy5-CALM1 binding fluorescence, higher = more signal.
Assay [6] can be described thus: small-molecule microarray binders of probe aWnt5a, primary screen, biochemical, biotinylated probe, 635/667 nm fluorescence (AID 1113).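 Also: score merges 667 nm fluorescence intensity with signal-to-noise per printed feature.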 Particulars: higher = more signal.
Assay [7] can be described thus: small-molecule microarray binders of probe aShh, primary screen, biochemical, biotinylated probe, 635/667 nm fluorescence (AID 1114).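 Also: probe is biotin-labelled aShh protein from a stem cell growth factor screen; measures binding of labelled protein to compounds printed on the slide; score merges feature fluorescence at 667 nm with signal-to-noise.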 Particulars: higher = more signal.
Assay [8] in a line: small-molecule microarray binders of probe aNog, primary screen, biochemical, biotinylated probe, 635/667 nm fluorescence (AID 1115).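 Also: probe is biotinylated aNog protein used at 0.15 µg/mL for 1 h at 4 C; z-score combines 667 nm fluorescence of each spot with its signal to noise.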 Particulars: higher = more signal.
The target in assay [9] is Torsin-1A-interacting protein 1 (Homo sapiens) (UniProt Q5JTV8). Briefly: LAP1 binders from COS7 cell lysate, primary screen, small-molecule microarray, 635/667 nm fluorescence (AID 1116). To be noted: COS7-hLAP1 lysate binding, 635 nm fluorescence, higher = more signal.
Torsin-1A-interacting protein 1 (Homo sapiens), sequence (Q5JTV8 whole entry, looked up): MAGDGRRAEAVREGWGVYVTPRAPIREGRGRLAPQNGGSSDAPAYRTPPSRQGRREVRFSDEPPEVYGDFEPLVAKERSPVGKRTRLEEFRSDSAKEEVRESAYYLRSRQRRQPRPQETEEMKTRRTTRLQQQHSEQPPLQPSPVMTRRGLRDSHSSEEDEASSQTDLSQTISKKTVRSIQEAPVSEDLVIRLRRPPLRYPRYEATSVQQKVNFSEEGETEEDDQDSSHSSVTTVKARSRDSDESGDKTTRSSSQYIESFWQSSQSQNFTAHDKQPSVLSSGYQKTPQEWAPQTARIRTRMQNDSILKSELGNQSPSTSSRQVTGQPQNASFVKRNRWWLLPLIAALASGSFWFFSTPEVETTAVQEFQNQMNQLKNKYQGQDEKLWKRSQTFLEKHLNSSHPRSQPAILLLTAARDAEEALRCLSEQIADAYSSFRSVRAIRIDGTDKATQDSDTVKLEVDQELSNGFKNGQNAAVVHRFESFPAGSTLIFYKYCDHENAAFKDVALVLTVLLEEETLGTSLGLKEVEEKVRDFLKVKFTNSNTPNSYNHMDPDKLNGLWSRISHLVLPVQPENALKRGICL
For assay [10], the target named is Alpha-bungarotoxin (Bungarus multicinctus) (UniProt P60615). Briefly: alpha-bungarotoxin binders on microarray, profiling panel, artefact control for SMM control protein annotation, biochemical, small-molecule microarray, Alexa647 label, 635/667 nm fluorescence (AID 1117). Particulars: alpha-BTX-A647 binding fluorescence, higher = more signal.
Alpha-bungarotoxin (Bungarus multicinctus), sequence (P60615 whole entry, looked up): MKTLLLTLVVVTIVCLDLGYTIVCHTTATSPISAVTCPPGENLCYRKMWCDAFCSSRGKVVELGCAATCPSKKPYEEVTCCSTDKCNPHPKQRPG
For assay [11], the target named is Albumin (Bos taurus) (UniProt P02769). Briefly: bovine serum albumin binders on microarray, profiling panel, artefact control for SMM control protein annotation, biochemical, small-molecule microarray, Alexa647 label, 635/667 nm fluorescence (AID 1118).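 Also: score merges 667 nm emission intensity and signal-to-noise per printed compound spot.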 Particulars: BSA-A647 binding, fluorescence 635 nm, higher = more signal.
Albumin (Bos taurus), sequence (P02769 whole entry, looked up): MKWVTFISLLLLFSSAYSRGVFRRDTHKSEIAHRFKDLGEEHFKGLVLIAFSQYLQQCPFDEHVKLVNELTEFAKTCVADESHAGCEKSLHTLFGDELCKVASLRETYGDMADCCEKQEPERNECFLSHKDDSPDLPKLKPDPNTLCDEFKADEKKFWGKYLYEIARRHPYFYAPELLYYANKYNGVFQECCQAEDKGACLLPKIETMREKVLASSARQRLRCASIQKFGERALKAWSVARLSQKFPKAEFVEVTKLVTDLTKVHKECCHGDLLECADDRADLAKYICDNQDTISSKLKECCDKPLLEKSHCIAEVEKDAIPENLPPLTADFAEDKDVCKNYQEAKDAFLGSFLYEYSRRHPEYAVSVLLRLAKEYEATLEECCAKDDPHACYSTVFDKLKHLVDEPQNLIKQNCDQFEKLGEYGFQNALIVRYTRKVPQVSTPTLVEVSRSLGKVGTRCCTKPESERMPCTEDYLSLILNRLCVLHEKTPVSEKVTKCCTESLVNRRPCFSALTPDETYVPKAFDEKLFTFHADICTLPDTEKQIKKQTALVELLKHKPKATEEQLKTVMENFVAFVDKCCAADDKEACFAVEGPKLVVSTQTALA
Assay [12] can be described thus: small-molecule microarray binders of probe aXIP, primary screen, biochemical, NeuroSMM set, 635/667 nm fluorescence (AID 1119).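 Also: probe is the protein aXip251-270 applied at 1 µg/mL to compound-printed slides; binding of probe to printed compounds measured as 667 nm fluorescence plus signal to noise.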 Particulars: higher = more signal, called active from +8 up or from −8 down.
Assay [13] can be described thus: small-molecule binders of probe aNOTCH3, primary screen, biochemical, small-molecule microarray, 635/667 nm fluorescence (AID 1120).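 Also: probe is a biotin-tagged antibody raised against NOTCH3 rather than NOTCH3 protein; score merges spot fluorescence near 667 nm with spot signal to noise.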 Particulars: higher = more signal.
Assay [14] can be described thus: small-molecule binders of probe aNOTCH2, primary screen, biochemical, small-molecule microarray, 635/667 nm fluorescence (AID 1121).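 Also: score merges feature fluorescence read at 667 nm with its signal to noise.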 To be noted: higher = more signal.
Assay [15] addresses Carbonic anhydrase 2 (Homo sapiens) (UniProt P00918). Briefly: CAII small-molecule binders, profiling panel, biochemical, small-molecule microarray, Alexa647-labelled CAII (AID 1122). Particulars: CAII-A647 binding fluorescence, higher = more signal.
Assay [16] in a line: COS7 lysate on small-molecule microarray, probe aHis, 635 nm (AID 1123).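 Also: z-score combines 667nm fluorescence intensity with signal-to-noise per printed compound spot.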 To be noted: COS7 cell lysate, fluorescence, higher = more signal.
Assay [17] can be described thus: compound binding in COS7 lysate, probe aLAP1, primary screen, cell lysate, small-molecule microarray (AID 1124).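 Also: lysate comes from COS7 cells expressing LAP1 and is applied at 0.3 µg/mL; score merges spot fluorescence near 667 nm with signal-to-noise over triplicate slides.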 To be noted: probe aLAP1, fluorescence, higher = more signal.
Assay [18] concerns Sam68 (KHDRBS1). Briefly: Sam68 small-molecule binders, primary screen, biochemical, small-molecule microarray, 635 nm fluorescence (AID 1125).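 Also: score merges 667 nm channel intensity with signal to noise over triplicate slides.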 To be noted: small-molecule microarray binding, higher = more signal.
For assay [19], the system named is Chordin-like protein 2 (CHRDL2). Briefly: CHRDL2 small-molecule binders, primary screen, biochemical, small-molecule microarray, 635 nm fluorescence (AID 1126).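 Also: printed compound slides probed with Chrdl2 protein at 4 µg/mL for 1 h at 4 C; score merges 667 nm emission intensity with signal to noise over three replicate slides.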 To be noted: small-molecule microarray binding, fluorescence 635 nm; higher = more signal.
For assay [20], the target named is Concanavalin-A (Canavalia ensiformis) (UniProt P02866). Briefly: ConA small-molecule binders, primary screen, artefact control for SMM control protein annotation, biochemical, small-molecule microarray, Alexa647 label, 635 nm (AID 1127).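 Also: z combines 667 nm emission intensity with signal-to-noise across three replicate slides.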 Particulars: ConA-A647 binding fluorescence, higher = more signal.
Concanavalin-A (Canavalia ensiformis), sequence (P02866 whole entry, looked up): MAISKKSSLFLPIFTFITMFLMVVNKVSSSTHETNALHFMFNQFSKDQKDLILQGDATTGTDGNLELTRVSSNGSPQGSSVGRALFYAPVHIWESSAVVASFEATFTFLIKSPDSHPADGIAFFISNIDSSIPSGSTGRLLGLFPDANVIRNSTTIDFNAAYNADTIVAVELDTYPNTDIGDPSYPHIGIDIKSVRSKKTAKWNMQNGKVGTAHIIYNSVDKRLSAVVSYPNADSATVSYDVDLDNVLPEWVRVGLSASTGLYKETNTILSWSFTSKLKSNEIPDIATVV

Left-right determination factor 2 (Homo sapiens), sequence (O00292 whole entry, looked up): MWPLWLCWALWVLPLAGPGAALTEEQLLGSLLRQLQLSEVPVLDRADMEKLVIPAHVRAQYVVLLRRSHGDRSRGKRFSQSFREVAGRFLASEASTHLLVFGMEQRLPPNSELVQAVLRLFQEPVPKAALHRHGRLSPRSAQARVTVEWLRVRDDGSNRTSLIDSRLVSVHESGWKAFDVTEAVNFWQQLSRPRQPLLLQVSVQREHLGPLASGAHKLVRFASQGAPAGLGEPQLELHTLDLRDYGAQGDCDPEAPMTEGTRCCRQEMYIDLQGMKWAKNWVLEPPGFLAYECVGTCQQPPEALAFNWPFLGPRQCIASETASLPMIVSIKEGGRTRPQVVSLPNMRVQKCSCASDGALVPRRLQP

Regarding `C=C(C)[C@@H]1CC=C(C(O)C2C=CC3C(=O)N(c4ccccc4)C(=O)C3N2Nc2ccc(C#N)cc2)CC1` (stereo not given in full), the composite z-score in assay [1] is 1.47; in assay [3], 0.0506; in assay [4] it was 1.75; in assay [5], 0.424; in [6], -0.0431; in assay [7], 0.0469. In addition, the composite z-score in assay [8] was 1.5; in assay [9], -0.243; in [10], 1.92; in assay [11], 0.971; in assay [13], 0.217; in assay [14] it was 0.0963. The composite z-score is 0.643 in [15]; 2.46 in [16]; 0.429 in assay [17]; 1.31 in [18]; 0.355 in assay [19]; 1.16 in assay [20]. In addition, in assay [2], the z-score was -0.768. The composite Z-score in [12] is 0.0421 (inactive).

On to `O=C1C2C=CC(C(O)c3cccc(O)c3)N(Nc3ccccc3)C2C(=O)N1c1ccccc1` (stereo not given), for which the composite z-score in assay [1] was 0.752; in [3], -0.0995; in [4], 0.46; in assay [5], 0.16; in assay [6], 0.0077; in [7], 0.398. For the same molecule, the composite z-score was 0.496 in assay [8]; 0.539 in assay [9]; 0.546 in assay [10]; 0.818 in [11]; 0.185 in assay [13]; -0.155 in assay [14]. In addition, the composite z-score in assay [15] was 0.792; in assay [16], 0.653; in assay [17], 0.069; in assay [18], 0.16; in assay [19] it was -0.201; in [20] it was 0.338. In assay [2], the z-score is -0.424. For the same molecule, the composite Z-score in [12] was 0.365 (inactive).

Turning to `CCCCCCCCCCC(O)C1C=CC2C(=O)N(C)C(=O)C2N1Nc1cc(OC)c(OC)c(OC)c1` (stereo not given), the composite z-score in assay [1] is -0.298; in [3], -1.11; in assay [4] it was 1.82; in [5], 1.39; in assay [6], -0.0529; in assay [7], -0.0398. In addition, the composite z-score in assay [8] was 0.837; in assay [9] it was -0.232; in assay [10], 0.229; in assay [11], 0.869; in assay [13] it was -0.125; in assay [14] it was -0.0521. Besides, the composite z-score in assay [15] is 0.0172; in assay [16] it was 1.44; in assay [17] it was 0.148; in [18] it was -0.383; in assay [19], -1.3; in [20] it was 0.245. Further, the z-score in [2] was -2.01. The composite Z-score in assay [12] was 0.776 (inactive).

As for `O=C1N[C@@H](Cc2ccccc2)C(=O)N2[C@@H]1C[C@@H](C(=O)O)[C@H]2c1ccc(O)cc1`, the composite z-score in [1] was 0.436; in assay [3] it was 0.572; in assay [4], 0.58; in [5], -0.661; in assay [6], 0.0718; in assay [7] it was 0.0711. Besides, the composite z-score in assay [8] is -0.0382; in assay [9] it was 0.466; in assay [10] it was 0.431; in assay [11] it was 0.145; in assay [13], 0.428; in [14], 0.0712. The composite z-score in assay [15] turned out to be 0.757; in [16], 1.33; in assay [17], 0.341; in assay [18], 0.754; in [19], 1.1; in assay [20], 1.01. For the same molecule, the z-score in assay [2] was determined as 2.57. The composite Z-score in assay [12] is 0.84 (inactive).

With `C=CCNC(=O)[C@@H]1[C@H]2C(=O)O[C@H](c3ccccc3)[C@H](c3ccccc3)N2[C@H](c2ccc(O)cc2)[C@@]12C(=O)N(C(=O)OCCOC)c1ccc(C#CCCO)cc12`, the composite z-score is -0.472 in assay [1]; 0.863 in assay [3]; 0.355 in [4]; 0.349 in assay [5]; -0.0276 in [6]; -0.0011 in assay [7]. The composite z-score in assay [8] is 0.565; in assay [9], 0.394; in [10], 2.29; in assay [11] it was -0.906; in assay [13] it was 0.364; in [14], -0.0191. Moreover, the composite z-score in assay [15] came to 0.561; in [16] it was 1.88; in assay [17], 0.459; in assay [18], 1.29; in assay [19], 0.467; in assay [20] it was 1.17. In assay [2], this molecule returned a z-score of -0.118. In addition, the composite Z-score in [12] is 0.232 (inactive).
